Experimental findings from the supplement of paper PMC10105736 are described below.

Unmarked numbers belong to inactive results.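 How the source made its calls: active = MAPPIT score above the 99th percentile of random reference set scores in the same batch; inactive = at or below it.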

Common to all, as to assay: MAPPIT interaction score (arbitrary units); higher = stronger binary interaction signal, active = hit call of the paper
One assay addresses Hsp60B. To be noted: MAPPIT configuration: N-N; pair source set: Lit-BS-16.
The next assay deals with Ilp6. To be noted: pair source set: RRS.
The target of a further assay is Hn. To be noted: MAPPIT configuration: N-N; pair source set: Curagen_high_conf.
The target in a further assay is jbug. The settings on record: MAPPIT configuration: N-C; pair source set: screen_3.
For the next assay, the target named is Hrb27C. To be noted: MAPPIT configuration: N-N; pair source set: Lit-BM-16.
The next assay has as its target Hsp27. To be noted: MAPPIT configuration: N-N; pair source set: Curagen_low_conf.
A further assay has as its target Hsc70-1. The settings on record: MAPPIT configuration: N-N; pair source set: DPIM.
A further assay has as its target Hmg-2. To be noted: MAPPIT configuration: N-C; pair source set: screen_3.
The target in the next assay is Ing3. The settings on record: MAPPIT configuration: N-N; pair source set: Curagen_low_conf.
The target of another assay is HP6. To be noted: MAPPIT configuration: N-N; pair source set: screen_1.
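Further: HEK293T cells with Epo stimulation, STAT-responsive firefly luciferase reporter, fold induction versus unstimulated cells divided by the larger fold induction of two negative controls lacking either bait or prey.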

B1: Sf3b3 (protein)
chain: MYLYNLTLQKATGVTHAVHGNFSGGKQQEVLLSRGKSLELLRPDSNTGKVHTLLSTEIFGCVRALMAFRLTGGTKDYIVVGSDSGRIVILEYNPSKNALEKVHQETFGKSGCRRIVPGQYFAIDPKGRAVMIGAVEKQKLAYIMNRDTQARLTISSPLEAHKSNTLTYHMVGVDVGFDNPMFACLEIDYEEADMDPSGDAAQRTQQTLTFYELDLGLNHVVRKYSEPLEEHANFLVSVPGGNDGPSGVLICSENYLTYKNLGDQHDIRCPIPRRRNDLDDPERGMIFICSATHRTKSMYFFLLQTEQGDIFKITLETDDDVVSEIKLKYFDTVPPATAMCVLKTGFLFVASEFGNHYLYQIAHLGDDDDEPEFSSAMPLEEGETFFFAPRALKNLVLVDELPSFAPIITSQVADLANEDTPQLYVLCGRGPRSTLRVLRHGLEVSEMAVSELPGNPNAVWTVKKRADDEFDAYIIVSFVNATLVLSIGETVEEVTDSGFLGTTPTLCCAALGDDALVQVYPDGIRHIRSDKRVNEWKAPGKKSITKCAVNQRQVVITLSGRELVYFEMDPTGELNEYTERSEMPAEIMCMALGTVPEGEQRSWFLAVGLADNTVRILSLDPNNCLTPCSMQALPSPAESLCLVEMGHTESTTQGGLDDDAPAQRSGNNKGTIYLNIGLSNGVLLRTVLDPVSGDLADTRTRYLGSRPVKLFRIKMQGSEAVLAMSSRTWLSYYHQNRFHLTPLSYETLEYASGFSSEQCSEGIVAISTNTLRILALEKLGAVFNQVAFPLQYTPRTFVIHPDTGRMLIAETDHNAYTEDTKSARKEQMAEEMRSAAGDEERELAREMANAFINEVLPEDVFSSPKAGLGLWASQIRCLDAMHGQTMFSVPLTQNEAIMSMAMLKFSIAADGRYYLAVGIAKDLQLNPRISQGGCIDIYKIDPTCSSLEFMHRTDIDEIPGALCGFQGRLLAGCGRMLRIYDFGKKKMLRKCENKHIPYQIVNIQAMGHRVYVSDVQESVFFIRYRRAENQLIIFADDTHPRWVTATTLLDYDTIAIADKFGNLSIQRLPHSVTDDVDEDPTGTKSLWDRGLLSGASQKSENICSFHVGEIIMSLQKATLIPGGSEALIYATLSGTVGAFVPFTSREDYDFFQHLEMHMRNENPPLCGRDHLSYRSSYYPVKNVLDGDLCEQYLSIEAAKQKSIAGDMFRTPNQICKKLEDIRTRYAF
As to B1, the MAPPIT interaction score with Hsp60B was 1.36.

B2: Coprox (protein)
chain: MNALRHTISLVSLGTFQLVRRTRGPHARGFLLGTGLGLASFSAVTYAHSAEAVDPKVNGVQMNTSRFMAEPITDSKALLGDKENMRHRMEILIMEIQAEFCRALEAEENCGQKFKVDRWERPEGGGGITCVLQDGDVFEKAGVNISVVTGSLPPAAVQQMRARGKNLKEGASLPFFASGVSAVIHPRNPHVPTIHFNYRYFEVETAKGEKQWWFGGGTDLTPYYLCEKDASHFHQTLKSACDEHDPTYYPRFKKWCDDYFRIKHRNESRGIGGIFFDDIDSPNQEAAFNFVSSCARAVIPSYVPLVRKHKNREYGNNERQWQLLRRGRYVEFNLIYDRGTKFGLYTPGARYESILMSLPLHARWEYMHEPKSQSEEGKLMKVLKNPKDWV
As for B2, the MAPPIT interaction score with Ilp6 (MAPPIT configuration: N-C) was 0.0185; with Ilp6 (MAPPIT configuration: N-N) it was -0.101.

B3: Nelf-E (protein)
chain: MVYIHFPNNLTEEEQMLQAKYQKLKKKKKALQAHKAPKPEPESSLTLKRPTDARDAREVARKLIKSGAIPAIQKQTKQDQTSFKRPKGQERAKRSTSETTVASYQPFSSTQNDVAQETIISEIIKEEPRRQNLYQHFATERDREERGMPEKVPMDTAQPEKPRAGNTIFVSGNKVTEDFLKKTFNDYGTIVNVSMEIEKSRGFVSFAKPESADRAIAEIHGKNVNGINLQVQLARRQPQIEPINDASSSAVWSSIAASKSQKGSHKDHREMVQYDEDFLL
Consider B3, for which the MAPPIT interaction score is 0.208 in the assay with Hn and 0.0879 in the assay with jbug.

B4: sqd (protein)
chain: MAENKQVDTEINGEDFTKDVTADGPGSENGDAGAAGSTNGSSDNQSAASGQRDDDRKLFVGGLSWETTEKELRDHFGKYGEIESINVKTDPQTGRSRGFAFIVFTNTEAIDKVSAADEHIINSKKVDPKKAKARHGKIFVGGLTTEISDEEIKTYFGQFGNIVEVEMPFDKQKSQRKGFCFITFDSEQVVTDLLKTPKQKIAGKEVDVKRATPKPENQMMGGMRGGPRGGMRGGRGGYGGRGGYNNQWDGQGSYGGYGGGYGGYGAGGYGDYYAGGYYNGYDYGYDGYGYGGGFEGNGYGGGGGGNMGGGRGGPRGGGGPKGGGGFNGGKQRGGGGRQQRHQPY
Consider B4, for which the MAPPIT interaction score with Hrb27C is -0.206.

B5: Lis-1 (protein)
chain: MKMVLSQRQREELNQAIADYLGSNGYADSLETFRKEADLSTEVEKKFGGLLEKKWTSVIRLQKKVMELEAKLTEAEKEVIEGAPTKNKRTPGEWIPRPPEKFSLTGHRASITRVIFHPIFALMVSASEDATIRIWDFETGEYERSLKGHTDSVQDVAFDAQGKLLASCSADLSIKLWDFQQSYECIKTMHGHDHNVSSVAFVPAGDYVLSASRDRTIKMWEVATGYCVKTYTGHREWVRMVRVHIEGSIFATCSNDQTIRVWLTNSKDCKVELRDHEHTVECIAWAPEAAASAINEAAGADNKKGHHQGPFLASGSRDKTIRIWDVSVGLCLLTLSGHDNWVRGLAFHPGGKYLVSASDDKTIRVWDLRNKRCMKTLYAHQHFCTSIDFHKAHPYVISGSVDQTVKVWECR
In the case of B5, the MAPPIT interaction score in the assay with Hsp27 was -0.515.

B6: caly (protein)
chain: MNAAGGGSGAQAAAVAAGNNSLSHNALLSTASGATTMPMAQLADGWLELESDPGLFTLLLKDFGCHDVQVEEVYDLQKPIESPYGFIFLFRWIEERRARRKIVETTAEIFVKDEEAISSIFFAQQVVPNSCATHALLSVLLNCNENNLQLGDTLSRLKTHTKGMSPENKGLAIGNTPELACAHNSHAMPQARRRLERTGAGVSSCRFTGEAFHFVSFVPINGQLFELDGLKPYPMNHGGWEDSEDWTDKFRRVMAERLGIATGEQDIRFNLMAVVPDRRIAITHKLKMLRTNQAIVSGTLQKLLKADEQGESGNGDSQRPDTPTTLLEPSAFTARDLQSLLKNLDTEIAINEQHLADENDRRHMFKVDASRRTHNYDKFICTFLSMLAHQGVLGELVSQHLLPSKKVSGQGAANRISKQSTTASAGGSTAAGTASTPKTQQQQAAAAKNGKSPSKTPGRRRKGRNKCRKRK
With B6, the MAPPIT interaction score with Hsc70-1 is 2.29.

B7: Sas10 (protein)
chain: MDSDGDDYVMSGSDQEYDDEEREILEDLRKQRKKPHDPVQEVLGFSDDDDDDDDDDEEEQQDVAELMRDSDIEGAEDDDRDLPNTMDWGSKRSTYYNTDFVDQDYSSYNAQEEEQARAEEEEAKKIQLRLAKRMSEADFQLDNVEAAPAGSSDDNELSHITKVTSDLAGLSERERRQLMHSESPEFIILTQDFQQHLDEVKNLLKPVLNYVRKHDVPMVPALQYAGLCHTVLTTYCSNVAFYLLLKARRIDVKAHPVIRRLVQLKDLIEELKPRYEEYIRPQLEALLERIEDGDAFTVLDVAQRKAKLQILNKYNDGQQASVSSDDDDNDDDDDAESKEKDLQEEAGEEEEEEDARRGITYQMAKNKGLTPHRKKELRNPRVKHRGKYRKALIRRKGAVRTVRKELQRYGGELSGIKAGVTKSVKFRT
Take B7: in the assay with Hmg-2, the MAPPIT interaction score was 0.087.

B8: mael (protein)
chain: MAPKKHSGFMMFVNEWRNRNAEGRRMTLAQAVSHCGTIWEKMNTQQRGPYNSGGKDANVAQRAKRESSNGHGQVDKAQREATESLMDMKRTIERLVLNAKMSHDLENAKFVFVAFNYFTKALTTDVYVPAEFAACEYSLKEGIRSIYSTMIDPGQIIFGQGSDALLHSSTTHDLPLPPNALGEKNMTKLYRNIVDYLSKCQGKGKTLVVFTPAENITMVKSCFRYLECDDDFRDGGEKIQVFDIQYLLFILKKEVMNVADLNDEKINKFATDAFFKKDFFEFTAGIACQYHEDNDRTKYCTQSMVTRWAYTFTDFMCGDLAITVQPGKHIPAQTKPNYLIISSYASSLDHESSFDSFYSLPGSGVKKESQPEACSLSSSRLSVASSSYKPIDHTSFAANLNEVSEFPSLGMRNSSKHHGIAASAQREWNARNLPTHSRLIRKVSDNDFSVNGADGKLKK
On to B8, for which the MAPPIT interaction score with Hsc70-1 is 2.36.

B9: HBS1 (protein)
chain: MSRHRIVRTMDYNDEYDGYDDIYGHSVEDEHCISPTDAQQWLYDRARGQQSISAFISKNKDIQEEEADEDEDEDAAFAKARRDSESFQMPQLDEIEQAKLSSCVDEVRSVVGDAVSERRIVETSMKFDYDMQKILDEILNEETNKSAKPAVNKMKAPAAPVLPKTVSKTVPTPPPKISLKEPRRGFEIPSPKVPSSPVVSGRNTPVDISAGDDISRSSATVFKVSKEQAVRNARQLYEKERADQKSHIHMIVIGHVDAGKSTLMGHLLYDTGNVSQRVMHKHEQESKKLGKQSFMYAWVLDETGEERARGITMDVGQSRIETKTKIVTLLDAPGHKDFIPNMISGATQADVALLVVDATRGEFESGFELGGQTREHAILVRSLGVNQLGVVINKLDTVGWSQDRFTEIVTKLKSFLKLAGFKDSDVSFTPCSGLTGENLTKKAQEPALTNWYSGRHLLDVIENFKIPERAIDRPLRMSVSDIYKGTGSGFCISGRVETGVLCLNDKVLVGASREQAQVKSLTMNEFPQTCVFAGDQVSVTLPALDINNVTVGCIISDPQTPIPVTTRFQARIIVFNVKVPITMGFPVLLHHQSLIEPAVVCKLTASIHKSTGEVVKKKPRCLGNNSCALVELETSRPICIERYADFKELGRVMLRVAGVTIAAGMVTKIR
B9: the MAPPIT interaction score with Ing3 is 0.0794.

B10: dmt (protein)
chain: MVRTRPVPCVPSPDVNTATRRNPGRPKKQSIGADLSTTISKPGRPKKLSIGADLTTIRKPGRPKKLGADLTTIIRKPGRPTKLSNKQSLTALNEPECRIRKCVVKIRRIKVKNGVVSEISRNDAPDVDASTFEPARNSTMYIPSKVQKSTQPQNIKENVAGPETSPCQQRIRSKSPSGPAAEISPKKPPRFFHRDQPLTRTRSSVTRNVFDFLSQSQIEDDSDREDPAADIIQRLVKDGKACVMVRSRKIGKPRAKRTAKKVRPVGNRRKVSTKDNEPEPVKVVPKSIEPRLQKPSRSLSTIFEPEEDYSNDSEHGYVQPIEVPVQVHVEPSTSKQAHEGAYSNLARSVMLNQTQAQNPLPSTDRRRELINMARQLVSTPLNRRAPPVTDVSATTTALSPIAHQSPNAVRTAGGKSPWRVSDDSPLPNTFMFGFNNSQMPSYSSDHVQRRHVYVPDSPVEHAENIPHEESICPPLHEQNHDSNANDSNEENRPPPTISKSMSINDQESEENAENFVHLPNPRRTLQKRTPFKDINILEVVTLPSWKKNVTATVSKEITPTRVAPRPMATSSPAQRSQTRSNLFGFDDDFACEDIPRKSTTPSKGIAPTSMSLNREVTPALANRNQTEVNTFGCNEILPCENIPKEKETNTEERTSSSQNLFGFDEFITESQDSPANFTGLSQNVNLHDKLHRLAELRPRDGELPQVSYTSIRSDCLGESHSKQTDIRYMLCSTMIAPPRPAKRKPAAPTARESMGLFRVDQDEPEQSFADKQPRRTYVKERPQRKRKKRVQILYIESESEDEDEQDSHDKSLDSPEKKRHHVKRPRRDIEHEAKLEQFVTSFNKQCEEVEKFPVIIE
For the molecule B10, the MAPPIT interaction score in the assay with HP6 is 4.14 (active).
